# Measurements from the supplement of paper PMC10498489.
# In all, about 2,300 compounds went through this assay and about 330 (14%) showed activity. A selection follows. Unmarked numbers belong to inactive results.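 The calls were made as follows: active = median modified Z-score above 1.96; inactive = 1.96 or below.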
# Test system: HepG2 Srxn1-GFP reporter cells (+30 nM CDDO-Me)
# Experiment: Srxn1-GFP intensity median modified Z-score relative to plate median; higher = stronger NRF2 / oxidative stress reporter activation, active = hit call of the paper
# Conditions: 10 µM; exposure time: 24h
# How it was run: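 The modified Z-score of GFP intensity was computed per plate, and the median over replicates is reported. HepG2 Srxn1-GFP BAC reporter cells in three replicate plates were treated for 24 h with compound at 10 μM plus an NRF2 activator at 30 nM (≤0.1% DMSO). Per-cell cytoplasmic GFP came from confocal images, excluding those with under 100 cells, and scaling used 1.4826 × median absolute deviation.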
row,SMILES,Srxn1-GFP intensity median modified Z-score
1,COc1ccc2cc3[n+](cc2c1OC)CCc1cc2c(cc1-3)OCO2 [euspeclibcmpd1051],6.03 (active)
2,COC(C)(C)CCC[C@H](C)C=CC=C(C)CC(=O)OC(C)C [euspeclibcmpd1162],0.521
3,CCCOc1ccccc1-c1nc(=O)c2[nH]nnc2[nH]1 [euspeclibcmpd2036],-0.165
4,Cc1ccc2[nH]c3c(c2c1)CC(Nc1ccc(CCC(=O)N2CCCC2)cc1)CC3 (centres undefined),4.66 (active)
5,CCOC(=O)C(CCc1ccccc1)NC(C)C(=O)N1C(C(=O)O)C[C@@H]2CCC[C@@H]21 (some centres undefined) [euspeclibcmpd722],-0.468
6,C[C@]12CCC3c4ccc(OC(=O)c5ccccc5)cc4CCC3C1CC[C@@H]2O (some centres undefined) [euspeclibcmpd412],0.298
7,CC(C)CCCC(C)[C@H]1CCC2C3CC=C4CC(=O)CC[C@]4(C)C3CC[C@@]21C (some centres undefined) [euspeclibcmpd1330],-0.35
8,N=c1[nH]cnc(=Nc2ccc(Cl)cc2)[nH]1 [euspeclibcmpd2344],0.164
9,CC=C(C1=CC(=O)C(OC)=CC1=O)c1ccccc1 [euspeclibcmpd1693],3.26 (active)
10,NS(=O)(=O)c1ccc(C(=O)O)cc1 [euspeclibcmpd1180],0.0784
11,O=C(NCCCCN1CCOCC1)c1ccc(F)cc1,0.352
12,CCCCc1nc(Cl)c(CO)n1Cc1ccc(-c2ccccc2-c2nn[nH]n2)cc1 [euspeclibcmpd678],-0.235
13,C=C1c2c(Cl)ccc(O)c2C(=O)C2C(=O)[C@]3(O)C(=O)C(C(N)=O)C(=O)C(N(C)C)[C@@H]3[C@@H](O)[C@H]12 (some centres undefined) [euspeclibcmpd381],0.0643
14,N=c1[nH]cnc2[nH]cnc12 [euspeclibcmpd349],-0.183
15,Nc1ccc(S(=O)(=O)N=c2nccc[nH]2)cc1 [euspeclibcmpd274],-0.479
16,O=C1C(CO)OC(O)C(O)C1O (centres undefined) [euspeclibcmpd526],-0.212
17,O=C(O)/C=C/C=C/c1ccccc1 [euspeclibcmpd1620],-0.147
18,CON=C(C(=O)NC1C(=O)N2C(C(=O)O)=C(COC(N)=O)CSC12)c1ccco1 (centres undefined) [euspeclibcmpd2072],-0.532
19,COc1ccc2oc(-c3ccccc3OC)cc(=O)c2c1 [euspeclibcmpd1670],3.62 (active)
20,CN1N=C(C(=O)NC2(C)CCS(=O)(=O)C2)CCC1=O (centres undefined),1.37
21,O=C(O)[C@H](O)[C@@H](O)[C@H](O)[C@H](O)CO [euspeclibcmpd2450],0.571
22,Cc1[nH]c(=O)[nH]c1O [euspeclibcmpd1742],-0.283
23,O=c1cc(-c2cc(O)c(O)c(O)c2)oc2cc(O)cc(O)c12 [euspeclibcmpd1548],-0.459

row,SMILES,Srxn1-GFP intensity median modified Z-score
1,NS(=O)(=O)c1cc2c(cc1Cl)N=C(CSCc1ccccc1)NS2(=O)=O [euspeclibcmpd35],-0.327
2,Cc1ccsc1C=CC1=NCCCN1C [euspeclibcmpd638],0.449
3,Cc1ccc2c(c1)CC[C@H]1CC(=O)CC[C@]21C [euspeclibcmpd2206],0.163
4,O=Cc1ccccc1O[C@@H]1O[C@H](CO)[C@H](O)[C@@H](O)[C@H]1O [euspeclibcmpd1574],0.476
5,C=CCSCC=C [euspeclibcmpd1525],2.8 (active)
6,CC(=O)C1CCC2C3CC=C4CC(=O)CC[C@]4(C)C3CC[C@]12C (some centres undefined) [euspeclibcmpd251],2.27 (active)
7,CC(=O)NC(CCC(N)=O)C(=O)O (centres undefined) [euspeclibcmpd1028],-0.425
8,N=c1[nH]c(=O)c2nc(CNc3ccc(C(=O)NC(CCC(=O)O)C(=O)O)cc3)cnc2[nH]1 (centres undefined) [euspeclibcmpd579],0.101
9,N=c1[nH]c(=O)c2[nH]c(=O)cnc2[nH]1 [euspeclibcmpd1707],-0.214
10,O=C(Cc1c[nH]c2ccccc12)NCCc1c[nH]c2ccccc12,1.76
11,COc1ccc(-c2c(O)c3c(OC)c4c(cc3oc2=O)OC(C)(C)C=C4)cc1 [euspeclibcmpd1515],0.81
12,OC[C@@H](O)[C@@H](O[C@@H]1O[C@H](CO)[C@@H](O)[C@H](O)[C@H]1O)[C@H](O)[C@@H](O)CO [euspeclibcmpd2177],-0.452
13,C=C(C)c1cc(O)c(C)cc1O [euspeclibcmpd1354],6.7 (active)
14,CCCC1O[C@@H]2CC3C4CC=C5CC(=O)C=CC5(C)C4[C@@H](O)CC3(C)[C@]2(C(=O)CO)O1 (stereo partly drawn) [euspeclibcmpd352],-0.649
15,CC1(C)C2CC[C@@]3(C)C4=C(CC(=O)C3[C@@]2(C)CC[C@@H]1O[C@@H]1OC(C(=O)O)[C@@H](O[C@@H]2OC(C(=O)O)[C@@H](O)[C@H](O)[C@H]2O)[C@H](O)[C@H]1O)C1C[C@@](C)(C(=O)O)CC[C@]1(C)CC4 (some centres undefined) [euspeclibcmpd1807],-0.547
16,COc1ccc(C(=O)NCc2ccc(OCCN(C)C)cc2)cc1OC [euspeclibcmpd1095],0.331
17,CCn1cc(N(CC(C)C)S(=O)(=O)CCC2CCOCC2)cn1,1.44
18,CC(O)CNS(=O)(=O)CC1CN(C(=O)C2CC2C)CCO1 (centres undefined),1.25
19,O=P(O)(O)C(O)(Cc1cccnc1)P(=O)(O)O [euspeclibcmpd2383],-0.244
20,COc1c(O)c(C)c(C=CCCCCCCCCO)c(O)c1OC [euspeclibcmpd1216],-0.228
21,C[C@@H]1CC2C3CC=C4CC(=O)C=C[C@]4(C)[C@@]3(Cl)[C@@H](O)C[C@]2(C)[C@@]1(OC(=O)c1ccco1)C(=O)CCl (some centres undefined) [euspeclibcmpd756],2.37 (active)
22,CN(C)c1cc(NC(=O)CNC(C)(C)C)c(O)c2c1C[C@H]1C[C@H]3[C@H](N(C)C)C(=O)C(C(N)=O)C(=O)[C@@]3(O)C(=O)C1C2=O (some centres undefined) [euspeclibcmpd1297],-0.316
23,CC1(OC(=O)C=Cc2ccccc2)CC(O)C2(O)C=COC(OC3OC(CO)C(O)C(O)C3O)C12 (centres undefined) [euspeclibcmpd1930],0.27

row,SMILES,Srxn1-GFP intensity median modified Z-score
1,CON=C(C(=O)N[C@@H]1C(=O)N2C(C(=O)O)=C(COC(C)=O)CS[C@H]12)c1csc(=N)[nH]1 [euspeclibcmpd2262],-0.173
2,CC12CCC(=O)CC1=CCC1C2[C@@H](O)CC2(C)C1CC[C@]2(O)C(=O)COP(=O)(O)O (some centres undefined) [euspeclibcmpd153],-0.722
3,CN(C)CCN(Cc1ccc(Cl)cc1)c1ccccn1 [euspeclibcmpd1219],-0.833
4,CCCCCCCCCCCCC(C(=O)O)C(C)C(=O)O (centres undefined) [euspeclibcmpd1524],0.456
5,O=C(O)c1cc2cc(Cl)ccc2[nH]1 [euspeclibcmpd2020],1.97 (active)
6,CC1(C)SC2C(NC(=O)C(N)c3ccccc3)C(=O)N2C1C(=O)O (centres undefined) [euspeclibcmpd2081],-0.172
7,O=C(Nc1ccc([N+](=O)[O-])cc1Cl)c1cc(Cl)ccc1O [euspeclibcmpd562],2.35 (active)
8,O=C(O)CCCCC1CCSS1 (stereo not drawn) [euspeclibcmpd1157],0.0225
9,Cc1cc(=N)c2ccccc2n1CCCCCCCCCCn1c(C)cc(=N)c2ccccc21 [euspeclibcmpd1012],10 (active)
10,CC(C=C/C=C(C)/C=C/C1=C(C)CCCC1(C)C)=CC(=O)O [euspeclibcmpd2414],3.46 (active)
11,COc1cc(C(=O)N2CCOCC2)cc(OC)c1OC [euspeclibcmpd666],0.129
12,C[N+]1(C)C2CC[C@H]1C[C@@H](OC(=O)C(O)c1ccccc1)C2 (some centres undefined) [euspeclibcmpd149],0.332
13,CC1=C(/C=C/C(C)=C/C=C/C(C)=C/CO)C(C)(C)CCC1 [euspeclibcmpd419],-0.0835
14,COc1ccc(-c2cc(=O)c3c(O)c(OC)c(O[C@H]4O[C@H](CO[C@@H]5O[C@@H](C)[C@H](O)[C@@H](O)[C@H]5O)[C@@H](O)[C@H](O)[C@H]4O)cc3o2)cc1 [euspeclibcmpd1421],-0.512
15,CC1=C(SC2CNC(C(=O)N(C)C)C2)C(C(=O)O)N2C(=O)[C@H]([C@@H](C)O)[C@@H]12 (some centres undefined) [euspeclibcmpd460],-0.758
16,O=C(Oc1cccc2cccnc12)c1ccccc1Cl,1.65
17,COc1ccc2oc(-c3ccccc3OC)cc(=O)c2c1,0.553
18,O=C1c2cccc(O)c2C(=O)c2c(O)cccc21 [euspeclibcmpd3],19.4 (active)
19,CC(=O)[C@@]1(O)CCC2C3=CC(Cl)=C4CC(=O)C5CC5[C@]4(C)C3CC[C@@]21C (some centres undefined) [euspeclibcmpd1156],-0.345
20,CC(=O)N1CCN(c2ccc(OCC3CO[C@](Cn4ccnc4)(c4ccc(Cl)cc4Cl)O3)cc2)CC1 (some centres undefined) [euspeclibcmpd169],0.674
21,CC1OC1P(=O)(O)O (centres undefined) [euspeclibcmpd2281],-0.455
22,COc1ccc2c(c1)OC[C@@H](Cc1ccc(OC)c(OC)c1)[C@@H]2O [euspeclibcmpd2183],1.04
23,CCCCCC(CC(=O)O)C(=O)O (centres undefined) [euspeclibcmpd1642],-0.141
